# Assay outcomes: PubChem, The Scripps Research Institute Molecular Screening Center
# FXN GAA850 act – increases GAA850 frataxin promoter reporter activity | HEK293 lucGAA850 FXN promoter luciferase reporter, 24 h; percent of 10 µM SAHA response | AID 540364 | activation, % at 6 µM | hit rate 0.56% among 360,000;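 active = activation above the average of all compounds screened plus 3 SD, cutoff fixed separately per campaign, cut at about 7.5% in these data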;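 also: 0% = DMSO wells and 100% = 10 µM SAHA wells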
# hgDAF-12 ag – agonists of H. glycines DAF-12 nuclear receptor. HEK293 GAL4-hgDAF12 UAS-luciferase reporter, agonist luminescence; normalized to butyrate control. activation, % at 6.8 µM. hit rate 1.8% among 370,000;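 active = activation above a cutoff set at the mean of all screened compounds plus 3 SD, cut at about 10% in these data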;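 also: 0% = DMSO wells and 100% = sodium butyrate wells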
# DAX1 inh-1 – NR0B1 (DAX1) inhibition; P51843; HEK293 Gal4-DAX1 luciferase reporter, luminescence; inhibition, % at 6.75 µM; hit rate 0.99% among 340,000; AID 504766;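 active = inhibition above the mean over all tested compounds plus 3 SD, cut at about 4.2% in these data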;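 also: 0% = DAX1-transfected cells with DMSO and 100% = empty-vector control cells with DMSO; inhibition shows as a rise in luminescence from relieved DAX1 repression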
# Target sequence (P51843 207-470 limits assumed): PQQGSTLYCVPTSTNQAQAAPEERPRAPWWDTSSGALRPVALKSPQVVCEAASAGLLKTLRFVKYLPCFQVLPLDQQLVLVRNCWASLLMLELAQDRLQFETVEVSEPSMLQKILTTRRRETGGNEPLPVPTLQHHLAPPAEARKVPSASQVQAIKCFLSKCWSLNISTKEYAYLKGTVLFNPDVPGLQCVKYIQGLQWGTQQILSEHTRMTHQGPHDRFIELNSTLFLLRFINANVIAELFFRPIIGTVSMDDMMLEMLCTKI
# hcDAF12 agonist – activators of H. contortus DAF-12 nuclear receptor; HEK293 hcDAF-12 lit1-tk-luc reporter, luminescence; 0% DMSO, 100% Δ7-dafachronic acid; activation, % at 6.8 µM; hit rate 1.4% among 370,000; AID 652067;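 active = activation above the mean of all tested compounds plus 3 SD, cut at about 5.5% in these data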;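 also: 100% = response to 3 µM Δ7-dafachronic acid high control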
# ssDAF12 agonist – activators of S. stercoralis DAF-12 nuclear receptor; HEK293 ssDAF-12/GRIP1 lit1-tk-luc reporter, luminescence; % of 3 µM dafachronic acid response; activation, % at 6.8 µM; hit rate 1% among 370,000;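 active = activation above the mean over all tested compounds plus 3 SD, cut at about 0.9% in these data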;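 also: 0% = DMSO-only wells and 100% = 3 µM delta7-dafachronic acid wells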
# DAX1 inh-2 – inhibitors of DAX1 repression of SF-1 activated StAR promoter. HEK293T StAR-luciferase reporter, SF-1/DAX-1 repression relief. inhibition, % at 6.8 µM. hit rate 1.1% among 370,000. AID 652010;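 active = inhibition above the mean over all tested compounds plus 3 SD, cut at about 3.6% in these data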;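 also: 0% = DAX-1 cells with DMSO and 100% = cells lacking DAX-1 with DMSO; higher inhibition means more luminescence from relief of DAX-1 repression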
# The depositor's hits bear a star; . = no result shown. This is a sample that favours compounds with a hit; in the whole collection about 4.5% have one here.
SMILES,FXN GAA850 act,hgDAF-12 ag,DAX1 inh-1,hcDAF12 agonist,ssDAF12 agonist,DAX1 inh-2
O=C(NCC1COCCO1)C1CCN(S(=O)(=O)c2ccc(Br)s2)CC1 (stereo not drawn),.,-1,.,-2,-1,-1
O=C(OCC#CCSc1nnc(-c2cccc3ccccc23)o1)c1ccc(F)cc1F,.,7,.,-2,-1,.
COC(=O)c1ccc(NC(=O)C[n+]2ccccc2)cc1,2,4,0,5,1.8*,0
Cc1cc(C(=O)Nc2nc3ccc(Cl)cc3s2)nn1C,2,11*,.,4,0,1
O=C(CC1CCCCC1)NCCCN1CCOCC1,3,-1,-1,6.1*,-1,0
O=C(Nc1nccs1)c1sc2cc(Cl)ccc2c1Cl,0,5,1,2,1.4*,1
COc1cccc(C(=O)COC(=O)CCC(=O)c2ccccc2)c1,2,1,0,-3,-1,0
CN(C)c1ccc(/C=C/c2cccc[n+]2[O-])cc1,1,5,.,6.3*,-1,1
Cc1occc1C(=O)Nc1cc(C(F)(F)F)ccc1Cl,1,2,4.6*,1,-2,1
O=c1c2ccccc2oc2cc(C#Cc3ccccn3)ccc12,3,6,3,2,0,3
O=C(COC(=O)c1cc2ccccc2cc1O)Nc1cccnc1Cl,1,2,0,4,1.0*,0
Cc1ccc(C(=O)Nc2ccc3ccccc3c2)cc1,-5,-2,-7,3,-1,0
O=C(Cc1nnc(NC(=O)Nc2ccccc2)s1)Nc1ccccc1,0,0,.,0,-1,0
COc1cc(O)c(C(CCN2CCCCC2)c2ccc3c(c2)OCO3)c(OC)c1 (stereo not drawn),-2,1,4.3*,1,-1,2
CC(=O)Nc1ccc(OCC(C)CN2CCC(C(O)(c3ccccc3)c3ccccc3)CC2)cc1 (stereo not drawn),.,-3,.,-1,-2,0
N=c1oc2ccc3ccccc3c2cc1-c1nc(-c2ccccc2)cs1,3,1,1,6.2*,0,1
Cc1ccc(CNC(=O)COc2ccc(C)nc2[N+](=O)[O-])cc1,4,-1,0,-4,-1,0
Cc1cccc(-c2nnc(-c3ccc(N)cc3)o2)c1,-4,7,0,3,-1,3
Cc1cccc(N=C2NC(=O)/C(=C\c3cccs3)S2)c1,4,-1,0,-1,-2,0
COc1ccc(CC(=O)NC2CCSc3ccccc32)c(OC)c1 (stereo not drawn),2,-1,7.7*,-4,-1,0
CN1CCCCC(NC(=O)c2c(F)cccc2F)C1=O (stereo not drawn),.,-2,.,0,-1,0
Cc1cccc(CCNc2nc3ccc(C)cc3n3cnnc23)c1,-2,1,5.0*,0,-2,0
CN(C(=O)COC(=O)c1cccnc1Cl)C1CCCCC1,3,4,1,3,0,4.5*
CCCCC(=O)Nc1c2c(nn1-c1cccc(C)c1C)CS(=O)(=O)C2,0,0,1,2,-1,0
Cc1ccc(-c2nc(C)c(C(=O)O)s2)cc1,3,11*,-1,3,0,3
SMILES,FXN GAA850 act,hgDAF-12 ag,DAX1 inh-1,hcDAF12 agonist,ssDAF12 agonist,DAX1 inh-2
Cc1cc(C)c(C)c(S(=O)(=O)N2CCN(C)CC2)c1C,1,3,8.9*,-2,0,0
N#Cc1ccccc1OCC(=O)NC(=O)NCc1ccco1,6,11*,7.0*,1,-1,1
COC(=O)c1sc(N2C(=O)C(O)=C(C(=O)c3ccc(C)o3)C2c2ccc([N+](=O)[O-])cc2)nc1C (stereo not drawn),0,-1,0,0,-1,0
COCC(=O)N(C)[C@H]1C[C@H]2c3[nH]c4c(-c5ccc6c(c5)OCO6)cccc4c3CCN2C(=O)[C@H]1[C@H](C)O,.,0,.,-3,-2,-2
CC1(C)C2CC=C(/C=N/NC(=S)Nc3cccnc3)C1C2 (stereo not drawn),0,-4,0,1,1.0*,0
COC(=O)Cc1ccc(NC(=O)c2ccc(Br)o2)cc1,3,12*,0,3,-1,0
CCOc1ccc(-n2c(SCC(=O)c3ccc4ccccc4c3)nnc2-c2ccco2)cc1,.,1,.,-2,-2,-1
Cc1cc(C(=O)NNC(=O)c2sccc2C)c(C)o1,3,3,1,1,0,4.3*
CCOC(=O)c1ccc(OC)c(OC)c1Cl,0,0,5.8*,-1,-1,-1
CCOC(=O)Cn1cc(CN2C(C(=O)OC)CN(Cc3ccccc3)CCS2(=O)=O)nn1 (stereo not drawn),.,0,.,2,0,0
CN(C)CCCNc1ncnc2c1cnn2-c1ccccc1,3,.,1,.,.,.
COc1ccccc1N1CCN(CCCCOc2c(OC)cccc2OC)CC1,-2,0,0,-1,-1,-1
Cc1ccc(N2NC(C)(c3cccs3)NC2=S)cc1 (stereo not drawn),2,-2,4.3*,3,0,0
O=C(CSc1ccccn1)Nc1ccc2c(c1)OCO2,1,8,.,3,-2,-1
COc1ccc(CNCC#CC2=CCCCC2)c(OC)c1,.,3,.,-1,-1,1
C=CCN1[C@@H](Cc2ccccc2)COc2cccc(F)c2S1(=O)=O,.,0,.,-2,-2,-1
Cc1ccc(N/C(=C\C(=O)c2ccccc2)C(=O)O)cc1,2,10*,1,3,1.1*,4.3*
CCC[C@H]1[C@@H](NC(=O)C2CCOC2)CC[C@@]23CCCN2C(=O)CCC[C@@H]13 (stereo partly drawn),.,-1,.,1,-1,.
FC(F)(F)c1cccc(-c2cc3nc(NCCCn4ccnc4)ccn3n2)c1,2,1,.,0,0,-2
CC(C(=O)Nc1ccccn1)c1ccccc1 (stereo not drawn),1,0,0,1,0.9*,0
O=C(Nc1ccccc1)c1cc(-c2ccccc2Cl)no1,3,10,4.3*,1,0,3
Cc1cc(OCC(=O)N2CCC(C(N)=O)CC2)c2c(C)cc(=O)oc2c1,-1,-2,7.5*,0,-2,-1
CCN(CC(=O)NC(C)C)C(=O)Cc1ccc(C)c(C)c1,0,2,-1,1,-2,0
O=S(=O)(c1c(Cl)sc(Cl)c1Br)N1CCCC1,2,-1,0,-1,1.5*,0
